# In paper PMC6212790, “How bacterial xenogeneic silencer rok distinguishes foreign from self DNA in its resident genome”:
# Over roughly 33,000 sequences, “e-score” has its median near -0.038; the highest 2% begin near 0.33. What follows is part of a selection rich in the highest values, with near analogues and random picks from the rest.
# Biological target: T1, GST-Rok-C97-191 (Bacillus subtilis subsp. subtilis str. …, UniProt O34857 97-191)
# T1 sequence: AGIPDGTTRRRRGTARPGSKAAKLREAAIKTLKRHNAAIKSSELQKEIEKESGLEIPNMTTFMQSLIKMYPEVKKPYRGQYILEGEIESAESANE
# Test: protein binding microarray; Rok is a gene silencer of Bacillus subtilis; high values mean tight binding
# Settings: protein: recombinant; tags: GST (pTH5325, pDEST15-Magic modified); dsDNA, one strand shown
# Procedure, shortened: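 Each has a 25-mer constant primer and a 35-mer variable part from a de Bruijn sequence of order 10, covering every non-palindromic 8-mer at least 32 times (palindromic 16). Preference for each 8-mer is given as a rank-based, unitless enrichment score (E-score). Its range runs from 0.5 (most favored) to −0.5 (most disfavored).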
row,Sequence,binding signal
1,ATTATATG,0.223 E-score
2,AGAAACTG,0.0822 E-score
3,ATAGATTC,0.34 E-score
4,CTTCATTA,0.0438 E-score
5,GTGATATA,0.245 E-score
6,CTTGTGGC,-0.167 E-score
7,AACTACGC,0.126 E-score
8,TCATTCCA,-0.0328 E-score
9,CATGAATG,-0.00652 E-score
10,GATTTACC,0.187 E-score
11,AGTTAGAT,0.196 E-score
12,ATCCCGTC,-0.181 E-score
13,CAGCAATA,0.203 E-score
14,ACTGACAT,-0.113 E-score
15,CTGTCTCA,-0.118 E-score
16,GATATACA,0.175 E-score
17,ATCTACAC,0.273 E-score
18,ATAATACG,0.344 E-score
19,CAAAATAA,0.0411 E-score
20,GCTTACAC,-0.028 E-score
21,GGAATGCA,-0.0343 E-score
22,CATAGTGC,-0.076 E-score
23,GCAATTTA,0.257 E-score
24,AACCTATA,0.183 E-score
25,AACTAAAG,-0.0536 E-score

row,Sequence,binding signal
1,GATAGAAA,0.333 E-score
2,ATGGACGC,-0.141 E-score
3,CTGGTCAA,0.00605 E-score
4,ATAGTTTG,0.366 E-score
5,TACTTATA,0.331 E-score
6,AAATTTCT,0.203 E-score
7,TACTTGCA,0.167 E-score
8,TAAAGATA,0.27 E-score
9,GAAGAGGA,-0.151 E-score
10,ACTACAAC,0.295 E-score
11,AAATTACA,0.325 E-score
12,ATAAACGG,0.19 E-score
13,AACTACCA,0.433 E-score
14,CAATTGTA,0.251 E-score
15,ATATTTAA,0.338 E-score
16,GTATTTGA,0.0326 E-score
17,AGTATATA,0.428 E-score
18,AAAAGACG,0.0272 E-score
19,GCGACCCA,0.134 E-score
20,GAATTTAC,0.282 E-score
21,ATAGATTG,0.304 E-score
22,ACCTCTCG,0.00338 E-score
23,GTATATTA,0.371 E-score
24,AGTAAATC,0.215 E-score
25,CACTAATC,0.1 E-score

row,Sequence,binding signal
1,AGGGACCA,-0.0833 E-score
2,ACCTAGAA,0.142 E-score
3,AGCTCGCA,-0.0853 E-score
4,ATAGTTAG,0.35 E-score
5,CATTATAC,0.177 E-score
6,GTCCAATA,0.0328 E-score
7,CGATACAC,0.155 E-score
8,CTAGCCGC,-0.192 E-score
9,CTAATATA,0.36 E-score
10,TAACGGTA,0.278 E-score
11,CAAAACTA,0.401 E-score
12,ACCATATG,0.229 E-score
13,ATTTTATC,0.328 E-score
14,ATATCGTA,0.263 E-score
15,AATGTAGA,0.359 E-score
16,ATCTACGG,0.0258 E-score
17,AAACCACC,-0.1 E-score
18,GAATAGAA,0.209 E-score
19,AATTACCA,0.33 E-score
20,ACAAGGAG,-0.167 E-score
21,CACGTAGA,-0.0653 E-score
22,CGTGGTAG,0.206 E-score
23,CGATAAGC,0.0146 E-score
24,CGTTTCTA,0.369 E-score
25,AGTACTAT,0.367 E-score

row,Sequence,binding signal
1,TAGTAGAA,0.433 E-score
2,GCTAGAAA,0.314 E-score
3,CCCTTCGC,-0.198 E-score
4,TCGAGGCA,0.00484 E-score
5,GCAGCAAC,-0.161 E-score
6,GCAGTTTA,0.113 E-score
7,AATTAATA,0.305 E-score
8,CTTATTCC,0.00112 E-score
9,ATAGTTTA,0.354 E-score
10,CGGTCGCA,-0.0742 E-score
11,AATCTATA,0.4 E-score
12,GCTATTAC,0.285 E-score
13,CATAATAC,0.191 E-score
14,ACTACGCA,-0.0187 E-score
15,GGCAAGAA,-0.058 E-score
16,CTGAAAAG,0.0606 E-score
17,GCATCTGA,-0.0514 E-score
18,CGTTCCTA,0.0168 E-score
19,CCTAAATC,-0.11 E-score
20,ATGCTGAC,-0.0948 E-score
21,GCTAACTA,0.324 E-score
22,AACAAATA,0.24 E-score
23,ATATAAAA,0.338 E-score
24,AATAGAAT,0.318 E-score
25,AAAAAGAG,-0.0136 E-score

row,Sequence,binding signal
1,ATATTTGC,0.295 E-score
2,CCGTTTAA,-0.0736 E-score
3,AAAACTAG,0.364 E-score
4,AACGTCGC,0.0434 E-score
5,GCGAGACC,-0.114 E-score
6,TTACTAAA,0.335 E-score
7,AATGACAT,0.115 E-score
8,ATACAGTA,0.385 E-score
9,ATTATCTG,0.203 E-score
10,AAATCTAG,0.352 E-score
11,ACTAAGCA,0.0291 E-score
12,TCGGTCAA,0.044 E-score
13,CATGACTC,0.0199 E-score
14,CTAGTAAA,0.289 E-score
15,ATTAGCAC,0.0299 E-score
16,CTATAATA,0.34 E-score
17,ATTACTCG,0.198 E-score
18,CAAGCTGC,-0.171 E-score
19,CAGGCGCC,-0.149 E-score
20,AGCGGTAG,0.33 E-score
21,GAATCTAA,0.188 E-score
22,ATATAAAC,0.33 E-score
23,TAATATAA,0.309 E-score
24,GATTGTAA,0.0411 E-score
25,GAATTCTC,0.0595 E-score

row,Sequence,binding signal
1,CGAGTGCG,-0.0584 E-score
2,CTTTGCGC,-0.101 E-score
3,CGATCTAC,0.335 E-score
4,TTTAGAAA,0.175 E-score
5,CAATTTAA,0.0656 E-score
6,GTTATTTA,0.273 E-score
7,AGTAGATA,0.456 E-score
8,GCATACTA,0.241 E-score
9,ACTCATCG,0.0111 E-score
10,GTTAGTAA,0.163 E-score
11,CTATGTTA,0.256 E-score
12,CACTAAAA,0.299 E-score
13,AGTAGTCA,0.259 E-score
14,ACTACCAG,0.213 E-score
15,ATGATAGC,0.15 E-score
16,GAAGTACA,0.237 E-score
17,ACATTCCC,-0.0621 E-score
18,AAATTTTA,0.374 E-score
19,ACTAGTTA,0.448 E-score
20,ACAGAGAG,-0.125 E-score
21,TATATAAA,0.394 E-score
22,CGACAACC,-0.054 E-score
23,ACTAAAAC,0.26 E-score
24,AGATAGTG,0.174 E-score
25,TACGTATA,0.349 E-score

row,Sequence,binding signal
1,GATACTAC,0.313 E-score
2,CGTAACTC,0.0679 E-score
3,GACAAGTA,0.226 E-score
4,GCGTCCGA,-0.026 E-score
5,ACGCTAAG,0.0377 E-score
6,CATATGGA,0.0214 E-score
7,CGCTATCA,0.0552 E-score
8,TAAATGTA,0.399 E-score
9,CACTATTA,0.202 E-score
10,CAATTGTG,0.0188 E-score
11,AAGATAAT,0.339 E-score
12,CCAAATAC,0.137 E-score
13,CAAACTAG,0.287 E-score
14,AGCGTTTG,0.0655 E-score
15,CAAACTAC,0.446 E-score
16,AAAGTACC,0.291 E-score
17,CTGCTACC,-0.0872 E-score
18,CACTAGCA,-0.154 E-score
19,AACCTGCG,-0.0596 E-score
20,GAGGAAAA,-0.0709 E-score
21,CATTTTTA,0.184 E-score
22,CATAGACA,-0.0183 E-score
23,AGTAGAAG,0.276 E-score
